Source: PubChem BioAssay (Broad Institute)
Tg IFNy HTS = inhibitors of Toxoplasma gondii growth with IFN-gamma; Toxoplasma gondii growth in IFN-gamma-treated host cells; active compounds read low; activity change, negative = inhibition, % (no concentration beside the values); 69,000 tested, 3.8% active; AID 1259416; in the data active = activity change below about -70%, passing the limit was not always enough;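 also: host cells are HeLa cells infected with Toxoplasma gondii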
Active calls of the source: *; i = inactive; ! = repeats disagree. The sample as a whole holds a higher share of hits than the screen did.

SMILES | Tg IFNy HTS
COc1ccc(-c2nnc(-c3nc(NCc4ccccc4C)c4ccccc4n3)o2)cc1 | 32
Cc1nn(Cc2nc(-c3ccc(NC(=O)c4ccccc4)cc3)oc2C)c(C)c1C | -93*
Cc1cc(NC(=O)C(C)n2cncn2)ccc1NC(=O)C(C)(C)C (centres undefined) | -68
O=C(Nc1ccccc1)c1ccccc1O | -18
Cc1ccc(S(=O)(=O)NCCc2csc(-c3ccc(F)cc3)n2)cc1C | -28
Clc1ccc(CSc2nc(NCc3ccccc3)c3ccccc3n2)cc1 | -72*
CCOc1ccccc1-c1noc(-c2nnn(Cc3nc(-c4ccc(C)cc4)oc3C)c2C)n1 | -17
N#CC(C(N)=O)C(=S)Nc1ccccc1 (centres undefined) | 14
COc1ccccc1CC(=O)Nc1ccc(-c2nc(Cn3nc(C)cc3C)c(C)o2)cc1 | -80*
CC1CN(C)CCC1CCc1ccc(NC(=O)c2cnccn2)cc1 (centres undefined) | 85
CCOc1cccc(C2c3[nH]c4ccccc4c3CCN2C(=O)Cc2cccs2)c1 (centres undefined) | i
O=C(c1cccnc1)N1CCc2c([nH]c3ccccc23)C1c1ccc(Cl)cc1 (centres undefined) | -114*
CCN(CC)c1ncnc2c1cnn2CC(=O)NCc1ccc(C(F)(F)F)cc1 | 56
Cn1c(=O)c2[nH]cnc2n(C)c1=O | 112
Fc1ccccc1CNc1nc(-c2nnc(-c3ccccc3)o2)nc2ccccc12 | -76*
CCOc1ccccc1-c1ccccc1NC(=O)c1cc(-c2ccc(F)cc2)no1 | -9
CC(C)Cc1cc(CNC(=O)c2cc3n(n2)CCCN(C)C3)no1 | -6
COc1ccccc1CN(C(=O)CCn1cnc2ccccc21)C1CC1 | -6
COC(=O)c1c(C)nc2n(Cc3ccccc3)c3ccccc3n12 | -84*
Cc1ccc([N+](=O)[O-])cc1S(=O)(=O)N(C)/N=C/c1cnc2ccc(Br)cn12 | -80*
Cc1c(S(=O)(=O)Nc2ccccc2OCCn2cccn2)cnn1C(F)F | -5
Cn1cnnc1Sc1ccc(-c2nccn2-c2ccc(F)cc2)o1 | 21
COc1ccc(-c2cc3c(=O)n(Cc4nc(-c5ccc(OC(C)C)cc5)oc4C)ccn3n2)cc1OC | -92*
CCOc1ccc(NC(=S)NC(=O)COc2cc(Cl)c(Cl)cc2Cl)cc1 | 203
CC(C(=O)NC(C)(C)C)N(Cc1ccco1)C(=O)C1COc2ccccc2O1 (centres undefined) | 43
SMILES | Tg IFNy HTS
N#Cc1ccc(CN2CCC3(CC2)CC(NC(=O)C2CC2)CCO3)cc1 (centres undefined) | -1
CCc1nc(OCC(=O)Nc2cc(OC)cc(OC)c2)c2ccccc2n1 | 6
FC(F)(F)c1ccc2c(c1)Nc1ccccc1S2 | 90
CCc1nc(OCC(=O)Nc2cccc(C)c2)c2ccccc2n1 | -14
COc1nc(OC)nc(-c2c[nH]c3ccc(C)cc23)n1 | -87*
COC(=O)[C@@H]1C[C@H](NC(=O)c2cccc3[nH]c(C)nc23)CN1C | 4
Cc1nc(N2CCOCC2)nc2c1CCN(C(=O)C1CC1)CC2 | -59
Cc1nn(CC(=O)N[C@@H]2C[C@H]3C(=O)N(C)CC(=O)N3C2)c(C)c1C | -6
COCC(=O)N1C[C@@H](c2nc(C)no2)C[C@@H]2OCC[C@@H]21 | 31
COc1cccc(S(=O)(=O)N2CCCCN3[C@@H](CO)[C@@H](c4ccc(C#CCC(C)C)cc4)[C@@H]3C2)c1 | -64
COc1cc(NC(=O)Nc2ccc(-c3nc(-c4ccc(C)cc4)co3)cc2)cc(OC)c1OC | -39
CC(C)N1CCC(c2nnc3ccc(C(=O)NCCc4cccs4)cn23)C1 (centres undefined) | 48
Cc1ccc(-c2nc3c(s2)CN(S(=O)(=O)c2ccc(F)cc2)CC3)cc1 | 6
CCOc1ccc(N(C2C=CS(=O)(=O)C2)S(=O)(=O)c2ccc(C)cc2)cc1 (centres undefined) | -26
O=C(CN1CCNC1=O)NCc1ccc2sccc2c1 | 3
CCCCCCn1c(=O)c2c(ncn2C)n(C)c1=O | 16
O=C(O)c1cc2ccccc2s1 | -71*
CCn1ncc(S(=O)(=O)N2CCCC(c3ccccc3)C2)c1C (centres undefined) | -10
C=CCN(Cc1ccccc1OC)C(=O)C1Cc2ccccc2C1 | 0
CCOC(=O)c1sc(NC(=O)CSc2nnnn2-c2cccc(OC)c2)nc1C | -43
COCCn1c2c(ccc1=O)CC(NC(=O)c1ccnnc1)CC2 (centres undefined) | 32
CCOc1ccc(S(=O)(=O)N2CCc3nc(-c4cccc(OC)c4)sc3C2)cc1 | -23
CC(C)CN1C(=O)CCC12CCC(NC(=O)c1cnccn1)CC2 (centres undefined) | -2
COc1ccccc1OC1CN(C(=O)c2ccc(-n3cnnc3)cc2)C1 | 0
C[C@@H]1CN([C@@H](C)CO)S(=O)(=O)c2ccc(C#Cc3cccc(F)c3)cc2O[C@@H]1CN(C)S(=O)(=O)c1cn(C)cn1 | 32
SMILES | Tg IFNy HTS
Cc1nc(C)c(C(=O)Nc2ccc3c(c2)CN(Cc2ccccc2)C3)o1 | 0
COc1ccc2n[nH]c(CN(C)Cc3nc(-c4cccnc4)no3)c2c1 | -1
CN(C)C(=O)NC1COC2(CCN(S(=O)(=O)c3ccccc3)CC2)C1 (centres undefined) | 34
COc1cccc(-c2nc3c(s2)CN(S(=O)(=O)c2ccc(C(C)C)cc2)CC3)c1 | -37
Cc1ncc2c(c1CNC(=O)Cc1cccs1)CCN(C(=O)c1cccc(C(F)(F)F)c1)C2 | -1
CO[C@@H]1CN(C)C(=O)c2cc(NC(=O)c3cccc(F)c3)ccc2OC[C@@H](C)N(C)C[C@@H]1C | -75*
O=C(Cn1c(=O)ccc2cc(S(=O)(=O)N3CCCC3)ccc21)Nc1ccc(F)cc1 | -42
CSc1nsc(SCC(=O)Nc2ccc(C)cc2)n1 | 99
CC1CCN(S(=O)(=O)c2ccc3c(c2)CCC(=O)N3CC(=O)N(Cc2ccccc2)C(C)C)CC1 | -81*
O=C(NC1CCN(c2cnccn2)CC1)c1ccccc1C1CCNC1 (centres undefined) | 3
c1csc(-c2nnc(Cc3ccncc3)c3ccccc23)c1 | -91*
COc1ccc(NC(=O)CSc2nc3ccc(C)cc3cc2C#N)cc1 | 93
O=C(c1ccc[nH]1)N1Cc2nccn2CC(CN2CCCC2)C1 (centres undefined) | -6
CNCC1CCC(c2cc(CN(C)C(=O)c3cccnc3N)n(C)n2)CC1 (centres undefined) | 1
NC(=NCCCCCCN=C(N)/N=C(\N)Nc1ccc(Cl)cc1)/N=C(\N)Nc1ccc(Cl)cc1 | -82*
CN1C2CCC1CC(OC(=O)c1c[nH]c3ccccc13)C2 (centres undefined) | 12
CNCCCN1c2ccccc2CCc2ccccc21 | -83*!
COC[C@H]1CCCN1Cc1ccc(C(=O)Nc2cnn(C)c2)cc1 | 3
COc1ccccc1-c1nc(Cn2ccn3nc(-c4cccs4)cc3c2=O)c(C)o1 | 51
Cc1ccsc1CN(CCNC(=O)c1cccs1)Cc1ccccn1 | 1
Cc1ccc(NC(=O)C(=O)NCCc2csc(-c3cccc(F)c3)n2)cc1 | 53
COc1ccc(CNC(Cc2ccsc2)c2ccc(C)cn2)cc1OC (centres undefined) | 11
